# Reference: PubChem BioAssay (Tox21)
# A number with no mark means an inactive call. Activity calls are given as the source filed them. Calls follow the shape of the dose curve; as a rule, active = well fitted curve in the direction sought with a large enough effect in the repeat runs; inconclusive = weak or mixed curves; inactive = flat fitted curve, though single readings scatter.
# Assay: qHTS assay to test for compound auto fluorescence at 460 nm (blue) in HEK293 cells (AID 720678)
# Conditions: blue autofluorescence 405/460 nm; series mostly up to 91.3 µM
# Text: National Center for Advancing Translational Sciences [NCATS]
# NIH Chemical Genomics Center [NCGC]
# U.S. Environmental Protection Agency [EPA]
# National Institutes of Environmental Health Sciences [NIEHS]
# National Toxicology Program [NTP]
# U.S. Food and Drug Administration [FDA]
# Compound auto fluorescence often interferes with screening of the compound library against various biological targets and signaling pathways. Some of these compounds may have fluorophoric properties. Such properties may interfere with the assay outputs resulting in false positives and/or negatives. To decrease such complications and ensure the compound activities are relevant in terms of biological response, the Tox21 10K compound library was screened for auto fluorescence.
# From the fluorophores used as reporter signals in our screening assays, the auto fluorescence equivalencies of compounds against three fluorophores have been evaluated: Triamterene, Fluorescein and Rose Bengal sodium for blue, green and red fluorescence, respectively. The fluorescence intensities were measured using Excitation/Emission wavelengths at 405/460nm, 485/535nm and 540/590nm for blue, green and red labels, respectively. This assay includes the blue fluorescence data.
# Tox21 Assay Protocol Summary:
# 2,000 HEK293 cells in 5 uL of culture medium containing 10% dialyzed FBS per well were dispensed into black wall/clear bottom 1536-well plates using a Multidrop Combi Dispenser (Thermo Scientific). The assay plates were incubated for 4-5 hr at 37C to allow cell attachment to the well bottom, followed by the transfer of 23 nL compound or DMSO vehicle by a pintool work station (Kalypsys, San Diego, CA). After the assay plates were incubated overnight at 37C and 5% CO2, fluorescence intensities in the assay plates were measured by an Envision (PerkinElmer, Shelton, CT) plate reader using three labels for measuring blue, green and red fluorescence at […] 460, 535 and 590nm respectively.
# % is scaled to controls: 0 for no effect and ±100 for the full control effect.
Structure (SMILES),outcome,"fluorescence, % of triamterene"
CCCc1nn(C)c2c(=O)[nH]c(-c3cc(S(=O)(=O)N4CCN(C)CC4)ccc3OCC)nc12,inactive,–
CCCOC(=O)CC,inactive,–
CNCCO,inactive,–
CCCCOC(=O)CCC(C)=O,inactive,–
CCN[C@H]1C[C@H](C)S(=O)(=O)c2sc(S(N)(=O)=O)cc21,inactive,–
FB(F)F,inactive,–
CC1CCC(CO)CC1 (stereo not given),inactive,–
Cc1cccc(C)c1NC(=O)CC12CCCN1CCC2,inactive,–
CCCCCCCCCCCCSC,inactive,–
CC1=CCC(O)(C(C)C)CC1 (stereo not given),inactive,–
O=C(O)CC(C(=O)O)S(=O)(=O)O (stereo not given),inactive,–
NC(=O)N1c2ccccc2CC(=O)c2ccccc21,inactive,–
O=Cc1cccc(Br)c1,inactive,–
Nc1ccn([C@@H]2O[C@H](CO)[C@@H](O)C2O)c(=O)n1 (stereo not given in full),inactive,–
C=COCC1CCC(COC=C)CC1 (stereo not given),inactive,–
NCCCC(N)(C(=O)O)C(F)F (stereo not given),inactive,–
COc1c(N2CCNC(C)C2)c(F)cc2c(=O)c(C(=O)O)cn(C3CC3)c12 (stereo not given),inactive,–
Cc1ccccc1N=C(N)N=C(N)N,inactive,–
CC(=O)Oc1cccc(C)c1,inactive,–
Nc1c2c(nc3c1CCC3)CCCC2,inactive,–

Structure (SMILES),outcome,"fluorescence, % of triamterene"
CCCCOCCOC(=O)COc1cc(Cl)c(Cl)cc1Cl,inactive,–
O=C(O)c1cn(C2CC2)c2cc(N3CCNCC3)c(F)cc2c1=O,–,0.0142% [at 18.6 µM]
C[N+](C)(CCOc1ccccc1)Cc1cccs1,inactive,–
CCCC(C)C(=O)OCC (stereo not given),inactive,–
O=[N+]([O-])c1ccc(/C=N\O)o1,inactive,–
COc1cccc(OC)c1C(=O)N[C@@H]1C(=O)N2[C@@H]1SC(C)(C)[C@@H]2C(=O)O,inactive,–
CCOC(=O)CCC(=O)OCC,inactive,–
CN(C)CCN(C)CCN(C)C,inactive,–
CC(=O)O[C@@]12CO[C@@H]1C[C@H](O)[C@@]1(C)C(=O)[C@H](O)C3=C(C)[C@@H](OC(=O)[C@H](O)[C@@H](NC(=O)OC(C)(C)C)c4ccccc4)C[C@@](O)([C@@H](OC(=O)c4ccccc4)[C@H]21)C3(C)C,inactive,–
C[C@@H]1CCC[C@H](C)N1,–,0.0181% [at 18.6 µM]
c1ccc2sc(SN3CCOCC3)nc2c1,inactive,–
CCO[Si](OCC)(OCC)c1ccccc1,inactive,–
Nc1ccncc1N,inactive,–
CN1CCN(c2cc3c(nn2)Oc2ccccc2N3C)CC1,inactive,–
NC(N)=NCCN1CCCCCCC1,–,-0.176% [at 18.6 µM]
C=CC(C)(CCC=C(C)C)OC(=O)CC (stereo not given),inactive,–
CC(C)=CCC/C(C)=C/C#N,inactive,–
CCCC[N+](C)(CCCC)CCCC,inactive,–
CCCCCCCCCCOc1cc2c(=O)c(C(=O)OCC)c[nH]c2cc1OCC,inactive,–
CC(=O)Nc1ccc(OCC(O)CNC(C)C)cc1 (stereo not given),inactive,–
